# According to the supplement of paper PMC8728848:
# The entries come from a sample that favours the strongest signals as a whole.
# B1: NKp30 (Homo sapiens), O14931 (protein)
# chain: LWVSQPPEIRTLEGSSAFLPCSFNASQGRLAIGSVTWFRDEVVPGKEVRNGTPEFRGRLAPLASSRFLHDHQAELHIRDVRGHDASIYVCRVEVLGLGVGTGNGTRLVVEKEHPQLG
# How the values were obtained:
# Experiment in all cases: glycan array binding signal (z-score within array); higher = stronger binding
# Conditions in all cases: glycan notation: IUPAC condensed, linker removed
# Fuc(a1-2)Gal(b1-3)GalNAc = molecular target: Fuc(a1-2)Gal(b1-3)GalNAc
# Procedure, shortened: (§1)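 Glycan array binding is given as a within-array Z-score, which can be read as non-binding when negative. The arrays, 3228 of them, came from the Consortium for Functional Glycomics database and were retained only where the protein sequence was available. Z-scores were averaged across arrays of the same protein sequence at different concentrations or buffers and across linkers.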
# [1] = molecular target: Fuc(a1-2)Gal6S(b1-4)Glc6S
# Procedure, shortened: as §1
# [2] = molecular target: Fuc(a1-3)[Gal3S(b1-4)]Glc
# Procedure, shortened: as §1
# [3] = molecular target: Fuc(a1-3)[Gal3S(b1-4)]Glc6S
# Procedure, shortened: as §1
# [4] = molecular target: Fuc(a1-3)[Gal3S(b1-4)]GlcNAc6S
# Procedure, shortened: as §1
# Gal(b1-3)Gal = molecular target: Gal(b1-3)Gal
# Procedure, shortened: as §1
# Gal(b1-3)GalNAc = molecular target: Gal(b1-3)GalNAc
# Procedure, shortened: as §1
# [5] = molecular target: Gal(b1-3)GalNAc(b1-3)Gal(b1-4)Glc
# Procedure, shortened: as §1
# Gal3S(b1-4)Glc6S = molecular target: Gal3S(b1-4)Glc6S
# Procedure, shortened: as §1
# Gal3S(b1-4)GlcNAc6S = molecular target: Gal3S(b1-4)GlcNAc6S
# Procedure, shortened: as §1
# Gal3S6S(b1-4)GlcNAc6S = molecular target: Gal3S6S(b1-4)GlcNAc6S
# Procedure, shortened: as §1
# Gal4S6S(b1-4)GlcNAc = molecular target: Gal4S6S(b1-4)GlcNAc
# Procedure, shortened: as §1
# Gal6S(b1-4)Glc6S = molecular target: Gal6S(b1-4)Glc6S
# Procedure, shortened: as §1
# Glc(a1-4)Glc = molecular target: Glc(a1-4)Glc
# Procedure, shortened: as §1
# Glc(a1-6)Glc(a1-6)Glc = molecular target: Glc(a1-6)Glc(a1-6)Glc
# Procedure, shortened: as §1
# [6] = molecular target: GlcNAc(a1-6)Gal(b1-4)GlcNAc
# Procedure, shortened: as §1
# [7] = molecular target: Neu5Ac(a2-3)Gal(b1-3)[Neu5Ac(a2-3)Gal(b1-4)]GlcNAc
# Procedure, shortened: as §1
# [8] = molecular target: Neu5Ac(a2-3)Gal(b1-3)[Neu5Ac(a2-6)]GalNAc
# Procedure, shortened: as §1
# [9] = molecular target: Neu5Ac(a2-3)[GalNAc(b1-4)]Gal(b1-4)GlcNAc
# Procedure, shortened: as §1
# [10] = molecular target: Neu5Ac(a2-6)Gal(b1-4)GlcNAc(b1-3)Gal(b1-4)[Fuc(a1-3)]GlcNAc(b1-3)Gal(b1-4)[Fuc(a1-3)]GlcNAc
# Procedure, shortened: as §1
# [11] = molecular target: Neu5Ac(a2-8)Neu5Ac(a2-3)[GalNAc(b1-4)]Gal(b1-4)Glc
# Procedure, shortened: as §1
binder,measurement,setting,value
B1,glycan array binding signal (z-score),Fuc(a1-2)Gal(b1-3)GalNAc,-0.862
same,glycan array binding signal (z-score),[1],2.23
same,glycan array binding signal (z-score),[2],0.441
same,glycan array binding signal (z-score),[3],0.61
same,glycan array binding signal (z-score),[4],0.561
same,glycan array binding signal (z-score),Gal(b1-3)Gal,-0.378
same,glycan array binding signal (z-score),Gal(b1-3)GalNAc,-0.24
same,glycan array binding signal (z-score),[5],-0.43
same,glycan array binding signal (z-score),Gal3S(b1-4)Glc6S,2.3
same,glycan array binding signal (z-score),Gal3S(b1-4)GlcNAc6S,2.56
same,glycan array binding signal (z-score),Gal3S6S(b1-4)GlcNAc6S,2.38
same,glycan array binding signal (z-score),Gal4S6S(b1-4)GlcNAc,2.56
same,glycan array binding signal (z-score),Gal6S(b1-4)Glc6S,2.44
same,glycan array binding signal (z-score),Glc(a1-4)Glc,-0.398
same,glycan array binding signal (z-score),Glc(a1-6)Glc(a1-6)Glc,-0.195
same,glycan array binding signal (z-score),[6],-0.667
same,glycan array binding signal (z-score),[7],0.776
same,glycan array binding signal (z-score),[8],-0.06
same,glycan array binding signal (z-score),[9],-0.354
same,glycan array binding signal (z-score),[10],-0.472
same,glycan array binding signal (z-score),[11],-0.18
